Laboratory results taken from the supplement of paper PMC10941209.
Values without a mark were called inactive.

tested on: Toxoplasma gondii RH 2F1 tachyzoites (intracellular in HFF); assay: parasite survival relative to DMSO control; higher = less antiparasitic activity, active = 20 or less; details: 1 µM; 72 h
In short: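 Toxoplasma gondii RH-2F1 tachyzoites expressing β-galactosidase (5 × 10^3 per well) were used to infect HFF cells at 5 × 10^3 cells/well in 96-well plates for 3 h in D2 medium. Cells then received compound at 1 μM for 72 h at 37°C in 5% CO2, were lysed for 15 min, and were given CPRG, with absorbance at 570 nm read after 30 min. Survival denotes this signal as a percentage of DMSO-treated infected controls. Each value reflects 2 or more biological replicates.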

SMILES | parasite survival
Clc1cc(Cl)c2c(c1)CCc1ccccc1C2n1ccnc1 (stereo not given) | 7.97% (active)
O=C(O)c1cc(-c2ccc(Br)cc2)nc2ccc(Cl)cc12 | 72.8%
C[C@@H](c1nc(-c2ccc(C#N)cc2)cs1)[C@](O)(Cn1cncn1)c1ccc(F)cc1F | 62.9%
C[C@@H](O)[C@H](N)C(=O)NS(=O)(=O)c1cccc(-c2ccc3[nH]ncc3c2)c1 | 40.1%
C[C@H]1[C@@H](c2cccc(C(F)(F)F)c2)OC(=O)N1C(=O)NCc1cncc2ccccc12 | 40.6%
CC(=O)N[C@H](C)C(=O)N[C@H](Cc1ccccc1)C(=O)O | 61.2%
CC(C)(C)NC(=O)N[C@H](C(=O)N1C[C@H]2[C@@H]([C@H]1C(=O)NC(CC1CCC1)C(=O)C(N)=O)C2(C)C)C(C)(C)C (stereo not given in full) | 48.5%
CC[C@@H]1C(=O)OC[C@@H]1Cc1cncn1C | 45.1%
N#CCN1C(=O)COc2cc(F)c(N3C(=O)c4ccccc4C3=O)cc21 | 67.4%
CC(C)(C)c1ccc(C(=O)NC(=O)N2CCCc3ccccc32)cc1 | 49.9%
CCCCCCC1c2ccc(O)cc2Oc2cc(O)ccc21 | 25.2%
CC(=O)Oc1ccccc1C(=O)Nc1ncc([N+](=O)[O-])s1 | 75.8%
O=C(NCc1cccc2ccccc12)c1cccs1 | 32%
Cc1c(F)cccc1NC(=O)Nc1ccc(Cl)c(S(=O)(=O)[C@H]2CCCNC2)c1O | 73.2%
CC(=O)Nc1cc(NS(=O)(=O)c2ccc(Cl)cc2)cc2c(Cl)[nH]nc12 | 52%
